TDP-43 rescue – qHTS of TDP-43 Inhibitors: NCGC Sytravon Library Screen | yeast TDP-43 toxicity rescue, BacTiter-Glo growth, 24 h | Potency, µM (series often up to 46.1 µM), usual class: activators | 0.45% of 45,000 active; active means well fitted activation curve with a large enough effect; further: nearly all actives have a fitted effect of over 55% in size
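TDP-43-expressing yeast, pregrown in raffinose, seeded at OD600 0.02 in galactose medium with compound for 24 hr at 30 deg C. Growth read by BacTiter-Glo luminescence, so rescue of toxicity appears as activation.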
Each line names hits and unclear results; the compound was inactive in the other large screens. Only a selection was taken, and hits are over-represented in it overall.

O=C(CCCSc1ccc(Cl)cc1)Nc1ccccc1O	TDP-43 rescue 11.2µM
CCOc1cc(-c2nc3ccccc3s2)ccc1O	TDP-43 rescue 22.4µM
Cc1cc(C)c(Cn2c(=O)n(CCCC(=O)NCc3ccc4c(c3)OCO4)c(=O)c3sccc32)c(C)c1	none
COc1cc(C(=O)NCc2ccc(-c3nc4ccccc4s3)cc2)cc(OC)c1OC	none
CCSc1ncc(Cl)c(C(=O)Nc2nc3ccc(S(C)(=O)=O)cc3s2)n1	none
Cc1ccc(-c2csc(C(C)(O)c3cccc(F)c3)n2)cc1C (centres undefined)	none
Cc1cc(C(=O)N/N=C/c2sc(N3CCOCC3)nc2-c2ccccc2)c(C)o1	none
O=C(Nc1cccs1)Nc1cc(C(F)(F)F)ccc1Cl	none
NC(=O)N/N=C/c1coc2ccc3ccccc3c2c1=O	none
CCOc1cccc(C(=O)N(Cc2ccc(C)o2)C2CCS(=O)(=O)C2)c1 (centres undefined)	none
COCc1cc(C)nc2sc(C(=O)Nc3ccccc3O)c(N)c12	none
CC1(C(=O)O)CCCN(C(=O)C2(c3ccc(Cl)cc3)CCCC2)C1 (centres undefined)	TDP-43 rescue 14.1µM
Cc1ccc(SCCC(=O)N/N=C/c2ccccc2O)cc1	none
CC(C)CCNC(=O)Nc1ccc2c(c1)N(Cc1ccccc1)C(=O)c1ccccc1S2	none
Nc1c(C(=O)Nc2ccc(Cl)c(C(F)(F)F)c2)sc2nc(-c3ccncc3)ccc12	none
COc1ccccc1OCC(=O)NCCSCc1ccccc1Cl	none
CCc1cccc(NC(=O)Cn2cc(C(=O)c3ccncc3)c(=O)c3cc(C)c(C)cc32)c1	none
Cc1ccc(C(=O)Nc2cc3cc(Cl)ccc3oc2=O)cc1	none
O=C(CSc1ccc([N+](=O)[O-])cn1)Nc1cc(C(F)(F)F)ccc1N1CCOCC1	TDP-43 rescue 12.6µM
COc1ccccc1-c1c(C)nn2c(-c3ccccc3)cc(-c3ccccc3)nc12	none
O=C(CSCc1ccc(Cl)cc1)Nc1ccccc1O	none
O=C(NC(=S)Nc1ccc2c(c1)OCCO2)c1cccc(Br)c1	TDP-43 rescue 12.6µM
CN(C(=O)Cn1c(=O)n(CCC(=O)NCc2ccc3c(c2)OCO3)c(=O)c2sccc21)c1ccccc1	none
CCOc1ccccc1NC(=O)CN(C)S(=O)(=O)c1ccc2nc(C)sc2c1	none
CCOC(=O)NC(=S)Nc1cccc(NC(=S)NC(=O)OCC)c1	none
CC1(c2ccccc2)CC(C)(C)N(C(=O)c2cccc(Cl)c2)c2ccccc21 (centres undefined)	none
CCCCOc1cccc(C(=O)N(Cc2sccc2C)C2CCS(=O)(=O)C2)c1 (centres undefined)	none
CC(=O)Nc1ccccc1-c1nc2ccccc2n(Cc2cccc(Br)c2)c1=O	none
CCCSc1ncc(Cl)c(C(=O)Nc2sc3c(c2C(=O)NCC)CCCC3)n1	none
CCC(=O)OCc1cc(=O)oc2ccc3ccccc3c12	none
CCC(Sc1nncn2c1cc1oc(C)cc12)C(=O)Nc1ccc(F)cc1 (centres undefined)	none
CC(O)(c1cccc(F)c1)c1nc(-c2cccc(F)c2)cs1 (centres undefined)	none
Cc1ccc(O)c(C(CC(=O)NCC2(c3ccccc3)CCCC2)c2ccccc2)c1 (centres undefined)	none
COc1cccc(CNC(=O)CCc2c(C)nc3c4c(C)cc(C)nc4nn3c2C)c1	none
COc1cccc(CNC(=O)Cn2nc([N+](=O)[O-])c(Br)c2C)c1	none
Cc1ccc(N=c2c([N+](=O)[O-])nn(-c3ccc4c(c3)OCCO4)n2O)cc1F	none
O=C(CCl)N=c1sccn1Cc1ccc(Cl)cc1Cl	TDP-43 rescue 20µM
Cn1nnnc1SCC(=O)Nc1cc(C(F)(F)F)ccc1N1CCOCC1	none
COc1ccc(-c2csc(C(C)(O)c3cccc(F)c3)n2)cc1 (centres undefined)	TDP-43 rescue 14.1µM
N/C(=N\OC(=O)Cc1ccccc1)c1ccc([N+](=O)[O-])cc1	TDP-43 rescue 11.2µM
COc1ccc(/C=C(\C#N)C(=O)OCC(=O)Nc2c(C)cccc2C)cc1	none
CCc1nnc(NC(=O)c2ccc(COc3ccccc3Cl)o2)s1	none
COc1cccc(-c2nc3ccccc3s2)c1O	none
O=C(O)Cc1coc2ccc3ccccc3c12	TDP-43 rescue 12.6µM
CCSc1ncc(Cl)c(C(=O)N(Cc2ccccc2)c2ccc(OC)cc2)n1	none
O=C(Nc1ccc(C(=O)O)cc1)/C(=C/c1ccc2c(c1)OCO2)NC(=O)c1cccc(Br)c1	none
Cc1cccc(NC(=S)NCCCN2CCOCC2)c1	none
CCCCOc1ccc(S(=O)(=O)NCc2csc(-c3ccc(OC)cc3)n2)cc1	none
O=C(Nc1cccc(Cl)c1)c1ccc2c(c1)OCCO2	none
CCc1ccc(CNC(=O)CSCc2cnn(-c3ccccc3)c2-n2cccc2)cc1	none
COC(=O)COc1cccc(NC(=O)c2cccc(C)c2)c1	none
Cc1cc(C)cc(NC(=S)NCC2CCN(C(C)c3ccccc3)C2)c1 (centres undefined)	none
COc1ccc(CC(=O)O/N=C(\N)c2cccc([N+](=O)[O-])c2)cc1	none
Fc1ccc(-c2csc(N3CCOCC3)n2)cc1	none
COc1ccc(CCNC(=O)C(C)n2nc(C)c3sc4ccccc4c3c2=O)c(OC)c1 (centres undefined)	none
Clc1c(-c2ccccc2)nc2ccccn12	none
CCN(CC)C(=O)c1ccc(COc2ccccc2Cl)o1	none
COCCNC(=O)C1CCCN(C(=O)C2(c3ccc(Cl)cc3)CCCC2)CC1 (centres undefined)	none
Cc1ccccc1-c1nc2c3c(-c4ccccc4)c(-c4ccccc4)oc3ncn2n1	none
O=C(CNCc1ccccn1)Nc1cc(C(F)(F)F)ccc1N1CCOCC1	none
O=C(CSc1ncn[nH]1)NCCc1ccc(Cl)cc1Cl	none
Fc1ccc(-n2c(-c3ccco3)nc3nc4ccccc4nc32)cc1	none
COc1ccc(N2CCC(CNC(=S)Nc3cccc(C)c3)C2)cc1 (centres undefined)	TDP-43 rescue 14.1µM
O=C(Cn1cnnn1)NCCc1ccc(Cl)cc1Cl	none
COc1ccc(CNC(=O)CCSCc2ccccc2Cl)c(OC)c1	TDP-43 rescue 14.1µM
Cc1ccc(C)c(CN2C(=O)c3ccccc3S(=O)(=O)c3ccc(C(=O)N4CCCCC4)cc32)c1	none
O=C(Nc1ccc(Cl)cn1)c1ccc(COc2ccccc2Br)o1	TDP-43 rescue 11.2µM
COc1cccc(NC(=O)Cn2c(=O)n(CC(=O)NCc3ccc(C)cc3)c(=O)c3sccc32)c1	none
COc1ccc(-n2nc([N+](=O)[O-])c(=NCCc3cccc(C)c3)n2O)cc1	TDP-43 rescue 12.6µM
c1ccc(-c2nc(N3CCOCC3)sc2-c2ccccc2)cc1	TDP-43 rescue 25.1µM
N/C(=N\OC(=O)CCCOc1ccccc1)c1ccc([N+](=O)[O-])cc1	none
COc1cc(/C=C(\C#N)C(=O)Nc2cccc3ncccc23)cc(OC)c1OC	none
Cc1cccc(OCCSc2nc3ccccc3n2CC(=O)N2CCOCC2)c1	none
Cc1cc(C)c(Cn2c(=O)n(CCCCCC(=O)NCc3ccc4c(c3)OCO4)c(=O)c3sccc32)c(C)c1	none
Cc1nn2c(-c3cccc(NC(=O)c4ccc(Cl)cc4)c3)nnc2c2ccccc12	none
COc1ccccc1CNC(=O)Cc1ccc(OC)c(OC)c1	none
Cc1cccc(C)c1NC(=O)/C(C#N)=C/c1ccsc1	TDP-43 rescue 20µM
c1ccc(-c2nc(-c3ccco3)n3ccccc23)cc1	TDP-43 rescue 12.6µM
CCOc1cccc(C(=O)NC(=S)Nc2cccc(C)c2)c1	TDP-43 rescue 20µM
COCCNC(=O)C1(C)CCN(C(=O)C2(c3ccc(Cl)cc3)CCCC2)C1 (centres undefined)	none
Cc1nn(CCCC(=O)NCc2cccc(Cl)c2)c(=O)c2c1sc1ccccc12	none
COc1ccc(NC(=O)Cn2c(=O)n(-c3cccc(C(F)(F)F)c3)c(=O)c3sccc32)cc1	none

Screens as filed in PubChem.
